Shown are actives, neighbours in structure and some others; about 12% of the full set was active somewhere.
JMJD2A Tudor: JMJD2A Tudor domain (human) inhibition; AlphaScreen JMJD2A-Tudor / H3K4me3 peptide binding; Potency, µM (highest dose often 114 µM), usual class: inhibitors; 390,000 compounds, 4.4% hits; AID 504339; note: nearly all actives have a fitted effect of over 50% in size
BAZ2B block: blocks human BAZ2B; Q9UIF8; AlphaScreen BAZ2B-H3K14Ac peptide displacement; Potency, µM (doses to about 114 µM), usual class: inhibitors; 360,000 compounds, 4.4% hits; note: nearly all actives have a fitted effect of over 60% in size
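Complex of BAZ2B and biotin-H3K14Ac (50 nM apiece) forms over 30 min at RT, then faces library compounds up to 110 uM for another 30 min; AlphaScreen beads added, 20 min dark incubation, luminescence read.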
G9a block: inhibitors of human histone lysine methyltransferase G9a. Potency, µM (doses to about 102 µM), usual class: inhibitors. 350,000 compounds, 8.8% hits. G9a H3K9 monomethylation, AlphaScreen, 2 h; note: nearly all actives have a fitted effect of over 75% in size
Target sequence (Q96KQ7 913-1193 limits assumed): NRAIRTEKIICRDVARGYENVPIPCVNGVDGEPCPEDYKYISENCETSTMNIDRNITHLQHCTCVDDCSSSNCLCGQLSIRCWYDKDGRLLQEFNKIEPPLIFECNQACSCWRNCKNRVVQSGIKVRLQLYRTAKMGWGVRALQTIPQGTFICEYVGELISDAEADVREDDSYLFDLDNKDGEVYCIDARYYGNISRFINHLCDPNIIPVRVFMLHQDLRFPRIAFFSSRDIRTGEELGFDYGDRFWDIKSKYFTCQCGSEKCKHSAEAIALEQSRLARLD
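AlphaScreen read-out: biotin-H3K9 peptide (500 nM) methylation by 20 nM enzyme with 20 uM SAM, 2 h at room temperature after 15 min compound preincubation; anti-monomethyl H3K9 antibody plus donor/acceptor beads, 10 min dark.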
HP1b chromo inh: HP1-beta chromodomain-methylated histone interaction inhibition; 390,000 compounds, 0.56% hits; P83916; AID 540317; AlphaScreen HP1-beta / biotin-H3K9me3 peptide binding; Potency, µM (top dose mostly 114 µM), usual class: inhibitors; note: nearly all actives have a fitted effect of over 70% in size
Target sequence (P83916 whole entry, looked up): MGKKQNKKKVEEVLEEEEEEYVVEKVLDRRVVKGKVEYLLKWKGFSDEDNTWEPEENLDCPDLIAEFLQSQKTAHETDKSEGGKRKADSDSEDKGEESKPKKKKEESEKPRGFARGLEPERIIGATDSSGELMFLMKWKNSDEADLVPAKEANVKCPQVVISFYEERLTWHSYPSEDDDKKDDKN
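HP1-beta protein (50 nM final) preincubated 30 min at room temperature with biotinylated H3(1-18)K9me3 peptide (50 nM) in PBS pH 7.4, 0.01% Tween-20, then compound added for 30 min. AlphaScreen streptavidin donor/nickel chelate acceptor beads (10 ug/mL final), 30 min dark, luminescence read.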
L3MBTL1 block: blocks human L3MBTL1; 230,000 compounds, 0.66% hits; Potency, µM (series often up to 57.1 µM), hits mostly inhibitors; AlphaScreen L3MBTL1–H3K9me1 peptide binding; AID 485360; note: nearly all actives have a fitted effect of over 60% in size
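AlphaScreen assay: L3MBTL1 (50 nM final) was preincubated 30 min at room temperature with biotinylated H3(1-15)K9me1 peptide (75 nM final), then 30 min with library compounds; streptavidin donor and nickel chelate acceptor beads (10 ug/mL final) added, 30 min dark.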
Sfp inh: blocks B. subtilis Sfp PPTase activity; Biochemical Sfp PPTase activity, qHTS; Potency, µM, hits mostly inhibitors; 310,000 compounds, 3.5% hits;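 note: the enzyme is Sfp with the accession as filed and its product quenches rhodamine fluorescence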
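After 15 min at room temperature with compound, 15 nM Sfp received 5 uM rhodamine-CoA plus 12.5 uM BHQ-2-ybbR (50 mM Hepes pH 7.6, 10 mM MgCl2). Rate came from the fluorescence difference over 30 min, ex 525/em 598 nm.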
A number is an active result; ! = not active in a repeat; [ ] = another dose, or the depositor's remark. Calls come from the whole dose curve; as a rule, active = well fitted curve in the direction sought with a large enough effect; inconclusive = small, poorly fitted or top-dose-only effect, or another doubt; inactive = no such curve, though single readings can be large; an effect the other way counts as inactive or inconclusive.

How did CCOc1ccc(C(=O)NC2CCN(C(=S)NCc3ccco3)CC2)cc1 do in these assays?
JMJD2A Tudor: inactive; BAZ2B block: inactive; G9a block: inconclusive; HP1b chromo inh: inactive; L3MBTL1 block: inactive; Sfp inh: 7.08µM

What do the screens show for `CC1OC(CC(=O)O)CC2=C1C(=O)c1c(O)cccc1C2=O` (configuration not stated)?
JMJD2A Tudor: 56.2µM; HP1b chromo inh: inconclusive

How did Cc1cc(C)n(-c2nc3ccccc3n3nnnc23)n1 do in these assays?
JMJD2A Tudor: inactive; BAZ2B block: inactive; G9a block: inconclusive; HP1b chromo inh: inactive; Sfp inh: inactive

How did Fc1ccccc1COc1ccc(Br)cc1CNCc1ccncc1 do in these assays?
JMJD2A Tudor: inactive; BAZ2B block: inactive; G9a block: inconclusive; HP1b chromo inh: inactive; Sfp inh: 79µM

What do the screens show for `Cc1ccc(S(=O)(=O)N2CCN(Cc3cc(Br)ccc3O)CC2)cc1`?
JMJD2A Tudor: inactive; BAZ2B block: inactive; G9a block: inactive; HP1b chromo inh: inactive

Results for O=C(Nc1cccc(Cl)c1)c1cnc2sc(N3CCCC3)nn2c1=O ?
JMJD2A Tudor: inactive; BAZ2B block: inactive; G9a block: inactive; HP1b chromo inh: inactive

Results for O=S1(=O)N=C(Oc2ccccc2F)c2ccccc21 ?
JMJD2A Tudor: 79µM

Results for CCOc1ccc(NC(=O)CCS(=O)(=O)c2ccc(Br)cc2)cc1 ?
JMJD2A Tudor: 17.8µM; BAZ2B block: 35.5µM!; G9a block: 44.7µM; HP1b chromo inh: 20µM; Sfp inh: inactive

What do the screens show for `Clc1ccc(SCCn2ccnc2)cc1`?
JMJD2A Tudor: 3.5µM; BAZ2B block: 56µM; G9a block: 32µM; HP1b chromo inh: inconclusive; L3MBTL1 block: inactive; Sfp inh: inactive

What do the screens show for `Cc1ccccc1CNC(=O)C(=O)NCC(c1ccc2c(c1)OCO2)N1CCOCC1` (configuration not stated)?
JMJD2A Tudor: inactive; BAZ2B block: inactive; G9a block: inactive; HP1b chromo inh: inactive

How did CCOc1ccc2[nH]c(=O)c(C(c3nnnn3Cc3ccco3)N3CCCC(C)C3)cc2c1 (configuration not stated) do in these assays?
JMJD2A Tudor: inactive; BAZ2B block: inconclusive; G9a block: inconclusive; HP1b chromo inh: inactive; Sfp inh: 12.6µM

Results for COc1cccc(NC(=O)C2CCN(c3nc4ccccc4nc3C(F)(F)F)CC2)c1 ?
JMJD2A Tudor: inactive; BAZ2B block: inactive; G9a block: inactive; HP1b chromo inh: inactive

Results for Nc1nc(=S)c2ncn([C@@H]3O[C@H](CO)[C@@H](O)[C@H]3O)c2[nH]1 ?
JMJD2A Tudor: 5.01µM; BAZ2B block: inconclusive; G9a block: 1.78µM; HP1b chromo inh: inconclusive; L3MBTL1 block: inactive

How did CCC(c1nnnn1CCc1ccccc1)N1CCN(c2ccc(OC)cc2)CC1 (configuration not stated) do in these assays?
JMJD2A Tudor: inactive; BAZ2B block: inconclusive; G9a block: 11µM; HP1b chromo inh: inactive; L3MBTL1 block: inactive; Sfp inh: inactive

Results for N#Cc1ccc(C(=O)N(Cc2ccco2)Cc2cccs2)cc1 ?
JMJD2A Tudor: inactive; HP1b chromo inh: inactive

Results for COc1cccc2ccc(/C=C/c3ccc4c(c3)OCO4)nc12 ?
JMJD2A Tudor: inactive; HP1b chromo inh: inactive

How did c1ccc(COC[C@@H]2CO2)cc1 do in these assays?
Sfp inh: inactive

Results for CCOC(=O)c1cc(-c2ccc(N)cc2)sc1N ?
JMJD2A Tudor: 45µM; BAZ2B block: 32µM; G9a block: inconclusive; HP1b chromo inh: inactive; L3MBTL1 block: inactive; Sfp inh: inactive

Results for Cc1cccc(-n2c(-c3csc4ccccc34)n[nH]c2=S)c1 ?
JMJD2A Tudor: inconclusive; BAZ2B block: inconclusive; G9a block: 1.3µM; HP1b chromo inh: inconclusive; L3MBTL1 block: inactive; Sfp inh: inconclusive

How did COc1ccccc1C1CC(=O)Oc2cc3c(cc21)OCO3 (configuration not stated) do in these assays?
G9a block: 35µM; Sfp inh: inactive

Results for CCn1c(C)c(/C=N/Nc2nc3ccccc3s2)c2ccccc21 ?
JMJD2A Tudor: 32µM; BAZ2B block: 16µM; G9a block: 40µM; HP1b chromo inh: inconclusive; L3MBTL1 block: inconclusive; Sfp inh: inactive

Results for COC(=O)c1sccc1S(=O)(=O)N1CCN(c2ccccc2)CC1 ?
JMJD2A Tudor: inactive; BAZ2B block: inactive; G9a block: inactive; HP1b chromo inh: inactive

What do the screens show for `COc1ccc(-c2nc(CCNC(=O)c3c(F)cccc3Cl)cs2)cc1`?
JMJD2A Tudor: inactive; BAZ2B block: inactive; G9a block: inactive; HP1b chromo inh: inactive

Results for Cc1ccc(NC(=O)CNCc2ccccc2Cl)cc1S(=O)(=O)N(C)C ?
JMJD2A Tudor: 3.2µM; BAZ2B block: 50µM; G9a block: inactive; HP1b chromo inh: 32µM; Sfp inh: inconclusive

Results for CCOC(=O)C(NC(=O)c1ccccc1Cl)(Nc1sc2c(c1C(N)=O)CCC2)C(F)(F)F (configuration not stated) ?
JMJD2A Tudor: inactive; BAZ2B block: inactive; G9a block: 28µM; HP1b chromo inh: inactive; L3MBTL1 block: inactive; Sfp inh: inconclusive

Results for Cc1nccn1CC(=O)O ?
JMJD2A Tudor: inactive; BAZ2B block: inactive; G9a block: inactive; HP1b chromo inh: inactive; L3MBTL1 block: inactive; Sfp inh: inactive

How did Cc1cc2c(s1)c1cnn(Cc3ccc(C(=O)O)cc3)c(=O)c1n2C do in these assays?
JMJD2A Tudor: inactive

How did O=S1(=O)N=C(Oc2cccc(-c3ccccc3)c2)c2ccccc21 do in these assays?
JMJD2A Tudor: inactive

What do the screens show for `CC1CCC(C(=O)O)NC1c1ccc(C#CCN(C)C)cc1` (configuration not stated)?
Sfp inh: inactive

How did COc1ccc(NC(=O)CSc2ccc(-c3cccs3)nn2)cc1 do in these assays?
JMJD2A Tudor: inactive; BAZ2B block: inactive; G9a block: 10µM; HP1b chromo inh: inactive

How did N#Cc1c(SCC(=O)Nc2cccc(F)c2)sc2c(O)cc(=O)[nH]c12 do in these assays?
JMJD2A Tudor: inactive; BAZ2B block: inactive; G9a block: inconclusive; HP1b chromo inh: inactive; Sfp inh: 56.2µM

What do the screens show for `O=S(=O)(Nc1nc2ccccc2nc1N1CCc2ccccc2C1)c1ccc(Br)cc1`?
JMJD2A Tudor: inactive; BAZ2B block: inactive; G9a block: 8.9µM; HP1b chromo inh: inactive; L3MBTL1 block: inactive; Sfp inh: inactive
